Screening results from PubChem.
HCV inhibitor: HCV inhibition. Huh7.5.1 HCVcc-Cre infection, luciferase reporter, 44 h. Potency, µM (highest dose often 41.8 µM), for the others: at the top dose activity change, negative = inhibition, most hits filed as inhibitors. 3.4% of 340,000 active; further: potency means the concentration at half of the fitted maximal effect; on the % scale 0 is the no-effect control and ±100 the full control effect
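Antiviral activity was scored by luciferase reporter output from cells infected with HCVcc-Cre (~0.5 moi) in presence of compound, 44 h infection period, cells seeded 1,000/well 4 h prior.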
AMA1-RON2 inh: inhibitors of Plasmodium falciparum AMA1-RON2 interaction; AlphaScreen AMA1-biotinylated RON2 peptide binding; Potency, µM (series often up to 58.2 µM), for inactives: top-dose activity change, negative = inhibition, hits mostly inhibitors; 0.2% of 360,000 active; AID 720542;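 further: potency means the concentration at half of the fitted maximal effect; 0% = vehicle wells and -100% = peptide control; nearly all actives have a fitted effect of over 45% in size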
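AMA1 (3D7) with his tag at 25 nM final met compounds first, then biotinylated RON2 peptide at 25 nM; detection used donor plus acceptor beads, 10 µg/mL apiece, read by AlphaScreen after 30 min at room temperature.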
Shiga inhibitor: inhibitors of Shiga toxin in Vero cells | Vero cells, Shiga toxin protein synthesis inhibition reporter | inhibition, % at 38.7 µM | 9.2% of 290,000 active | AID 2315; in the data active means inhibition mostly above about 28%, no sharp cut-off; inactive means mostly below about 43%; further: 0% is about no effect
Pf growth 48h: inhibits P. falciparum growth in the first generation, 48 h; P. falciparum luciferase growth in erythrocytes, 48 h; 5.9% of 310,000 active; Potency, µM (series often up to 28.7 µM), for the others: top-dose activity change, negative = inhibition, hits mostly inhibitors; further: potency means the concentration at half of the fitted maximal effect; on the % scale 0 is the no-effect control and ±100 the full control effect
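Read-out is firefly luciferase luminescence from an integrated reporter in P. falciparum, so falling signal marks reduced parasite growth. Infected erythrocytes were at 2% hematocrit and 0.1% parasitemia (final) in Albumax-supplemented RPMI 1640.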
Pf growth 96h: P. falciparum growth inhibition at 96 hour, primary screen for plastid delayed-death inhibitors. 6.9% of 320,000 active. Potency, µM (series often up to 28.7 µM), for inactives: top-dose activity change, negative = inhibition, usual class: inhibitors. P. falciparum luciferase reporter growth, 96 h; further: potency means the concentration at half of the fitted maximal effect; on the % scale 0 is the no-effect control and ±100 the full control effect
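Two parasite generations (96 h, 37 C, 5% CO2) of compound exposure in infected erythrocytes (0.05% parasitemia, 2% hematocrit). Luciferase-reporter P. falciparum; decreased luminescence indicates inhibited growth, aimed at apicoplast-acting delayed death.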
Cycloheximide cs: counter-screen hit for Shiga toxin inhibitors, cycloheximide; cell reporter, cycloheximide protein synthesis inhibition counterscreen; max response, %; 12% of 300,000 active; AID 2314; in the data active means max response mostly above about 13%, no sharp cut-off; inactive means mostly below about 14%; further: read at 38.3 µM for the half of the compounds with a filed dose; 0% is about no effect
An asterisk follows results filed as active; ? = inconclusive; nt = no result shown; [ ] = another dose, or the depositor's remark. In the library only some 21% were active in any assay of this set; here they are far more common. Unless noted, the call rests on the fitted dose curve; in most records, active means well fitted curve in the direction sought with a large enough effect; inconclusive means small, poorly fitted or top-dose-only effect, or another doubt; inactive means no such curve, though single readings can be large; an effect the other way counts as inactive or inconclusive.

SMILES | HCV inhibitor | AMA1-RON2 inh | Shiga inhibitor | Pf growth 48h | Pf growth 96h | Cycloheximide cs
O=C(c1ccccc1)c1n[nH]c(-c2ccccc2)cc1=O | -2% | 0% | -19 | 10% | 359% | -2
O=C(Cc1ccc(Br)cc1)NC1CCSC1=O (stereo not drawn) | 9% | 7% | 17 | 13% | 0% | -9
COC(=O)C1(Cc2cc(-c3ccc([N+](=O)[O-])cc3)no2)CCN(C(=O)OC(C)(C)C)CC1 | ? | -5% | nt | ? | ? | nt
COc1ccc(/C=N/NC(=O)CCSc2nc3ccccc3s2)cc1 | 3.5µM* | 29% | -14 | -1% | -9% | 1
Cc1ccc(NS(=O)(=O)c2ccc(C(=O)NNC(=O)c3ccccc3O)cc2)cc1 | ? | 111% | nt | ? | ? | nt
CC(CC(=O)c1ccccc1)=NCC(O)CN=C(C)CC(=O)c1ccccc1 (stereo not drawn) | nt | 46% | nt | nt | nt | nt
Cc1[nH]c2ccccc2c1SCC(=O)N1CCCc2ccccc21 | -6% | -17% | -7 | -30% | ? | -4
COc1ccc(C(C)(O)c2nc(-c3cccc(NC(C)=O)c3)cs2)cc1 (stereo not drawn) | nt | -3% | nt | nt | nt | nt
O=C(CSc1nc2ccccc2s1)N/N=C/c1ccccc1C(=O)O | 7% | 87% | 91* | 312% | 325% | 52*
COC(=O)C1(Cc2cc(-c3ccc(Cl)cc3)no2)CCN(C(=O)OC(C)(C)C)CC1 | 1µM* | -3% | 13 | -8% | 65% | -1
CCCCCn1ncc2c3sc(C)cc3n(C)c2c1=O | nt | nt | 91.0* | nt | nt | 31.8*
Cc1cccc(-n2nnc(C(=O)NCc3ccco3)c2N)c1 | -13% | 2% | 38* | 36% | 14% | 21*
C/C(=N/NS(=O)(=O)c1cc(C)ccc1C)c1ccc2c(c1)OCO2 | 15% | 11% | -3 | -1% | 12µM* | -1
Cc1[nH]c2ccccc2c1C(=O)C(=O)N1CCCc2ccccc21 | -7% | 8%[2.32 µM] | 64* | ? | 10µM* | 50*
Cc1ccc(C)c(S(=O)(=O)NCc2ccncc2)c1 | ? | 7% | -10 | ? | ? | -1
Cc1ccc2c(Cl)c(C(=O)NCC3CCCO3)sc2c1 (stereo not drawn) | 2.2µM* | 23% | 77* | 314% | 93% | 55*
COC(=O)C1(Cc2cc(-c3cccnc3)no2)CCN(C(=O)OC(C)(C)C)CC1 | -8% | -3% | 12 | ? | 10µM* | 10.0*
Cc1cc(Cl)ccc1NC(=O)/N=C1/NC(=O)CS1 | nt | -2% | nt | nt | nt | nt
CSc1nc(N)c(NC(=O)c2ccc(Br)o2)c(=O)[nH]1 | 27% | 0% | 1 | 115% | 2% | 0
CC1(C(=O)NS(=O)(=O)c2ccc3ccccc3c2)CCN1C(=O)Cc1ccc(Cl)cc1Cl (stereo not drawn) | nt | -4% | nt | nt | nt | nt
COc1ccc2c(Cl)c(C(=O)NCCCn3ccnc3)sc2c1Cl | ? | 6% | 29 | 10µM* | ? | 2
CC1(C(=O)NS(=O)(=O)C2CC2)CCCN(C(=O)c2cccs2)C1 (stereo not drawn) | nt | -4% | nt | nt | nt | nt
COC(=O)C1(CC2CC(c3ccc(Cl)cc3)=NO2)CCN(C(=O)OC(C)(C)C)CC1 (stereo not drawn) | -4% | 16% | nt | ? | ? | nt
CCOc1ccc(OCC)c(NC(=O)CCS(=O)(=O)c2ccc(Br)s2)c1 | ? | -5% | 33 | ? | nt | 15*
Cc1cc(C)cc(-n2nnc(C(=O)NCc3ccc(Cl)cc3)c2N)c1 | ? | -6% | 4 | ? | -19% | -2
SMILES | HCV inhibitor | AMA1-RON2 inh | Shiga inhibitor | Pf growth 48h | Pf growth 96h | Cycloheximide cs
Cc1[nH]c2ccccc2c1C(=O)C(=O)N1c2ccccc2CC1C (stereo not drawn) | ? | 7% | -7 | 6.6µM* | 12µM* | -2
Cc1noc(C(=O)NCC2CCCO2)c1Cl (stereo not drawn) | 12% | -1% | 2 | 11% | 4% | 12
O=C(c1[nH]c(C(F)(F)F)nc1-c1ccccc1)N1CCC(Cc2ccccc2)CC1 | nt | 66% | nt | nt | nt | nt
C[C@H]1C[C@@H]2[C@H]3CCC4=CC(=O)C=C[C@@]4(C)[C@@]3(Cl)[C@@H](O)C[C@]2(C)[C@]1(OC(=O)c1ccco1)C(=O)CCl | nt | nt | nt | 4.5µM* | 2µM* | nt
COC(=O)CCC(C)C1CCC2C3CCC4CC(O)CCC4(C)C3CC(O)C12C (stereo not drawn) | 11% | 0% | nt | nt | nt | nt
Cc1[nH]c2ccccc2c1C(=O)C(=O)N1CCN(c2ccccc2F)CC1 | 1% | -2% | -6 | 12% | ? | -3
O=C(NCC1CCCO1)c1sc(=S)n2c1[nH]c(=O)c1ccc(C(=O)N3CCCCC3)cc12 (stereo not drawn) | 14% | 7% | -21 | 10µM* | ? | 0
CCCCNC(=O)c1nnn(-c2ccccc2)c1N | 17% | 0% | 49* | 176% | ? | 27*
O=C(NCC1CCCO1)c1sc2ccccc2c1Cl (stereo not drawn) | 1% | 9% | 73* | 187% | ? | 41*
COc1ccc2c(Cl)c(C(=O)NCC3CCCO3)sc2c1Cl (stereo not drawn) | 8% | nt | 23 | -1% | -8% | 20*
C1CN(CCN2CCOCC2)CCN1 | 12% | 20% | nt | -15% | -33% | -3
O=C(CCNS(=O)(=O)c1ccc2nsnc2c1)N1CCN(c2ccncc2)CC1 | -14% | 3% | nt | nt | nt | nt
CC(=O)c1ccc(N2CCN(C(=O)C(=O)c3c(C)[nH]c4ccccc34)CC2)cc1 | -19% | -12% | 16 | -13% | 36% | 15*
C/C(=N/NS(=O)(=O)c1cc(C)ccc1C)c1ccncc1 | 8% | -13% | -9 | -10% | 12µM* | 1
Cc1cc(C)cc(-n2nnc(C(=O)NCc3ccccc3)c2N)c1 | 11% | 42% | 1 | 13µM* | ? | 7
CCOC(=O)c1cccc(NC(=O)CCS(=O)(=O)c2ccc(Br)s2)c1 | -18% | 0% | 17 | nt | 32% | 2
COc1ccc(NC(=O)C=C(C)C)cc1Cl | -4% | -2% | 102* | 121% | ? | 29*
O=C(NCCc1ccccc1)c1ccc2c(=O)[nH]c3c(C(=O)NCC4CCCO4)sc(=S)n3c2c1 (stereo not drawn) | -1% | -7% | 14 | ? | ? | 2
CC(C)=CC(=O)Nc1ccc(Cl)cc1 | 1% | 0% | 55* | 97% | ? | 54*
C[C@@H]1C[C@H]2[C@@H]3CCC4=CC(=O)C=C[C@]4(C)[C@@]3(Cl)[C@@H](O)C[C@]2(C)[C@@]1(OC(=O)c1ccco1)C(=O)CCl | -22% | 4% | nt | 1.9µM* | 2.1µM* | nt
